Cycloheximide cs: counter-screen hit for Shiga toxin inhibitors, cycloheximide; max response, %; AID 2314; cell reporter, cycloheximide protein synthesis inhibition counterscreen; 12% of 300,000 active; in the data active = max response mostly above about 13%, no sharp cut-off; inactive = mostly below about 14%; also: read at 38.3 µM for the half of the compounds with a filed dose; 0% is about no effect
Shiga inhibitor: inhibitors of Shiga toxin in Vero cells | Vero cells, Shiga toxin protein synthesis inhibition reporter | AID 2315 | inhibition, % at 38.7 µM | 9.2% of 290,000 active; in the data active = inhibition mostly above about 28%, no sharp cut-off; inactive = mostly below about 43%; also: 0% is about no effect
HCV inhibitor: blocks hepatitis C virus | Huh7.5.1 HCVcc-Cre infection, luciferase reporter, 44 h | Potency, µM (highest dose often 41.8 µM), for the others: at the top dose activity change, negative = inhibition, hits mostly inhibitors | 3.4% of 340,000 active | AID 651820; also: potency is read from the fitted curve at half-maximal effect; % is scaled to controls: 0 for no effect and ±100 for the full control effect
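Seed cells (1,000/well) for 4 h; treat with compound and infect with HCVcc-Cre, moi about 0.5. Incubate 44 h, then detect luciferase activity.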
HCMV inh: human cytomegalovirus inhibition; HFF cells, HCMV-luciferase reporter, 72 h; hits give low values; activity change, negative = inhibition, % at 57.5 µM; 4.5% of 410,000 active; AID 1259415; in the data active = activity change below about -60%; inconclusive = no clear call, values can overlap the other calls; inactive = above about -39%; also: % is scaled to controls: 0 for no effect and ±100 for the full control effect
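Compounds were evaluated in HFFs infected with an HCMV luciferase reporter virus (MOI 1 PFU/cell). Luciferase in lysates collected 72 h post infection served as the replication measure.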
Pf growth 96h: inhibits malaria parasite growth, 96 h; P. falciparum luciferase reporter growth, 96 h; Potency, µM (titrated, usually from 28.7 µM), for inactives: at the highest dose activity change, negative = inhibition, actives largely listed as inhibitors; 6.9% of 320,000 active; also: potency is read from the fitted curve at half-maximal effect; % is scaled to controls: 0 for no effect and ±100 for the full control effect
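P. falciparum expressing integrated firefly luciferase, in erythrocytes at 2% hematocrit, 0.05% parasitemia, incubated with compounds 96 h at 37 C, 5% CO2. Growth inhibition read as loss of luminescence; two-generation exposure targets delayed-death apicoplast inhibitors.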
Pf growth 48h: P. falciparum growth inhibition at 48 hours (one generation) | P. falciparum luciferase growth in erythrocytes, 48 h | Potency, µM (titrated, usually from 28.7 µM), for inactives: top-dose activity change, negative = inhibition, actives largely listed as inhibitors | 5.9% of 310,000 active; also: potency is read from the fitted curve at half-maximal effect; % is scaled to controls: 0 for no effect and ±100 for the full control effect
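Cell-based growth assay: transgenic P. falciparum expressing firefly luciferase, cultured in red cells within RPMI 1640 containing 0.5% w/v Albumax, 24 mM bicarbonate and gentamycin. A drop in luciferase activity indicates inhibition.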
* hit, by the source's call; ? = inconclusive; nt = no result given; + = active, no number. Rows were chosen to be rich in hits. Some 21% of all compounds tested hit in one or more screens of this group. Unless noted, calls follow the shape of the dose curve; as a rule, active = well fitted inhibition curve with a large enough effect; inconclusive = small, poorly fitted or top-dose-only effect, or another doubt; inactive = no such curve, though single readings can be large or run the other way.

SMILES	Cycloheximide cs	Shiga inhibitor	HCV inhibitor	HCMV inh	Pf growth 96h	Pf growth 48h
O=C(Cn1nnc(-c2ccc(F)cc2)n1)Nc1cccc(S(=O)(=O)N2CCCC2)c1	nt	nt	22µM*	-60*	13µM*	?
COc1ccc(C(=O)OCC(=O)Nc2sccc2C(N)=O)cc1OC	9.3*	8	?	-16	21%	17%
CN(C)C(CNC(=O)c1cc(S(=O)(=O)N(C)c2ccc(F)cc2)ccc1Cl)c1ccco1 (stereo unspecified)	nt	nt	?	?	?	-18%
COc1ccc(Cc2nnc(NC(=O)c3cccs3)s2)cc1OC	5	2	2%	152	1%	-72%
CCOC(=O)N1CCN(S(=O)(=O)CCNC(=O)c2ccc(F)cc2)CC1	nt	nt	22%	-3	-2%	17%
O=C(NCC1CC1)c1ccc2c(c1)S(=O)(=O)c1cc(Cl)ccc1C2=O	nt	nt	?	-12	?	?
O=C(c1cc2c(=O)[nH]c3ccccc3c2s1)N1CCN(c2ccc(F)cc2)CC1	nt	nt	nt	2	nt	nt
Cc1ccc(SCC(=O)c2c(C)nc3ccccn23)cc1	31*	62*	?	?	87%	72%
COc1ccc(-n2c(SCCNCCO)nc3sc4c(c3c2=O)CCCC4)cc1	-3	-6	2.8µM*	-9	9.3µM*	13µM*
CC(C)(C)OC(=O)n1cc(C(=O)c2ccccc2O)cn1	-1	3	20%	15	8%	25%
CCOC(=O)C(=CNc1ccccc1Cl)C(=O)OCC	13	18	?	-61*	?	5%
COc1cc(/C=N/NC(=O)CCN2CCCCC2)ccc1O	-2	3	14%	-22	?	3%
O=C(CSc1nnc(-c2ccc3c(c2)OCCO3)o1)N1CCCC1	44*	43	-11%	75	-10%	71%
COc1ccc2c(c1)nc(SCC(C)O)n2C (stereo unspecified)	12*	20	4%	51	0%	11%
O=C(CSc1nc(C2CCCCC2)nc2ccccc12)N1CCCC1	2	-9	-26%	-101*	-25%	?
CCCCCOc1ccc(C(=O)CCC(=O)N2CCCC2)cc1	22*	51*	-27%	-18	?	?
COc1ccccc1N=Nc1c(C)[nH][nH]c1=O	11	35	-28%	?	4%	36%
O=C(c1ccccc1)c1nn(-c2ccccc2)c2nnc(Cc3ccccc3)c(=O)n12	1	15	?	12	10µM*	10µM*
CC(=O)c1cccc(NC(=O)c2cc(-c3ccc4c(c3)OCCO4)on2)c1	nt	nt	nt	103	nt	nt
CCOc1ccc(CCNC(=O)CCSCc2ccc(Cl)cc2)cc1OCC	nt	nt	nt	-24	nt	nt
Cc1cccc(NC(=O)c2c(O)c3ccccc3[nH]c2=O)c1	33*	38*	6%	44	-38%	69%
Cc1cc(C(=O)N2CC=C(c3ccccc3)CC2)c2ccccc2n1	nt	nt	?	-22	-1%	?
CN(C)c1oc(-c2ccccc2Cl)nc1C#N	0	-3	25µM*	-29	nt	12%
Cc1ccc2c(c1)c1c(n2CC(O)Cn2c(C)nc3ccccc32)/C(=N\O)CCC1 (stereo unspecified)	-1	-5	?	nt	?	12µM*
CCOC(=O)C1(Cc2cccc(Cl)c2)CCCN(C(=O)C2CC2)C1 (stereo unspecified)	14*	5	-15%	-21	-11%	-4%
Cc1ccc(CN(Cc2ccco2)C(=S)Nc2ccccc2C)cc1	-2	-13	?	?	?	?
CN(Cc1ccc(Cl)cc1Cl)C(=O)CCNC(=O)c1ccco1	nt	nt	-13%	-11	?	?
